Inconclusive results are not listed. Active and inactive are the calls of the source.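 Rule for the calls, unless noted: active = GFP response, as percent of the DMSO control, above the screen-wide mean plus 3 SD, about 139; inconclusive = no response measured because the compound's own fluorescence interfered; inactive = the rest.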
How the values were obtained:
[1] = rapamycin-like changes in RPL19A-GFP expression – cell-based, S. cerevisiae, multiplex flow cytometry, primary screen (AID 1862; in the data active = percent of DMSO control GFP below about 86%;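 note: lower values mimic rapamycin by blocking the RPL19A rise seen in DMSO cells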); conditions: S. cerevisiae RPL19A-GFP strain, flow cytometry fluorescence, 3 h; at 10 µM; stronger effect = lower value
[2] = TOR pathway GLN3 branch reporter MEP2-GFP changes – S. cerevisiae, multiplex flow cytometry, primary screen (AID 1867);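 note: median GFP channel fluorescence of barcode-gated MEP2-GFP cells measured by flow cytometry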; conditions: S. cerevisiae MEP2-GFP strain, 3 h, at 10 µM, stronger effect = higher value, 100% means same as DMSO wells
[3] = TOR pathway RTG branch CIT2 reporter changes – S. cerevisiae, GFP fusion, multiplex flow cytometry, primary screen (AID 1870;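 active = percent response above a set limit, the screen-wide mean plus 3 SD, cut at about 130% in these data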;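 note: barcoded CIT2-GFP strain pooled with four other GFP strains with rapamycin as positive control; median GFP fluorescence per well over plate mean of DMSO wells so 100% = DMSO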); conditions: S. cerevisiae CIT2-GFP expression, 3 h, at 10 µM, stronger effect = higher value
[4] = TOR pathway LAP4-GFP level changes – S. cerevisiae, multiplex flow cytometry, primary screen (AID 1873;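 active = GFP signal, as percent of the solvent control, above the screen mean plus 3 SD, about 149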); conditions: S. cerevisiae LAP4-GFP expression, 3 h, at 10 µM, stronger effect = higher value
[5] = yeast AGP1-GFP level changes, GLN3 branch – cell-based, multiplex flow cytometry, S. cerevisiae, primary screen (AID 1887;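 active = GFP signal above the screen-wide mean plus 3 SD, that is over about 124.5% of the solvent control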;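 note: AGP1-GFP fusion strain of S. cerevisiae within a five-strain barcoded multiplex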); conditions: 3 h, at 10 µM, stronger effect = higher value
[6] = reduced mouse 2C T cell binding to pMHC/ICAM-1 vesicles – MLPCN validation set, flow cytometry, LFA-1/ICAM-1 modulator project, pilot screen (AID 2523;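 active = response below a set limit, under 55% cells CD8-positive and vesicle-bound, and CD8 cells' 90th-percentile brightness under 279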;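 for vesicle binding response: mean PE anti-B7-1 fluorescence of CD8+ cells relative to row control; 100% = QL9-loaded vesicles with DMSO vehicle in the same plate row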); conditions: 2C mouse CD8+ T cells, at 7 µM, stronger effect = lower value; double positive events: measured here: CD8+/vesicle+ event percentage
[7] = molecular target: Integrin beta-1 (Homo sapiens) + Integrin alpha-4 (Homo sapiens) (UniProt P13612+P05556); experiment: alpha4beta1 integrin LIBS antibody binding reduction – U937 cells, HUTS-21 mAb, flow cytometry, validation set, VLA-4 allosteric modulator project, pilot screen (AID 2674;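 active = inhibition above 50%, about 3 SD of the validation set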;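 note: antibody binding induced by the VLA-4 ligand LDV present at three times its Kd; 0% = LDV ligand with antibody and no compound and 100% = antibody without LDV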); conditions: HUTS-21 LIBS mAb binding, at 6.7 µM, stronger effect = higher value, binding induced by LDV ligand
Sequence of Integrin beta-1 (Homo sapiens) + Integrin alpha-4 (Homo sapiens) (P05556 whole entry, looked up): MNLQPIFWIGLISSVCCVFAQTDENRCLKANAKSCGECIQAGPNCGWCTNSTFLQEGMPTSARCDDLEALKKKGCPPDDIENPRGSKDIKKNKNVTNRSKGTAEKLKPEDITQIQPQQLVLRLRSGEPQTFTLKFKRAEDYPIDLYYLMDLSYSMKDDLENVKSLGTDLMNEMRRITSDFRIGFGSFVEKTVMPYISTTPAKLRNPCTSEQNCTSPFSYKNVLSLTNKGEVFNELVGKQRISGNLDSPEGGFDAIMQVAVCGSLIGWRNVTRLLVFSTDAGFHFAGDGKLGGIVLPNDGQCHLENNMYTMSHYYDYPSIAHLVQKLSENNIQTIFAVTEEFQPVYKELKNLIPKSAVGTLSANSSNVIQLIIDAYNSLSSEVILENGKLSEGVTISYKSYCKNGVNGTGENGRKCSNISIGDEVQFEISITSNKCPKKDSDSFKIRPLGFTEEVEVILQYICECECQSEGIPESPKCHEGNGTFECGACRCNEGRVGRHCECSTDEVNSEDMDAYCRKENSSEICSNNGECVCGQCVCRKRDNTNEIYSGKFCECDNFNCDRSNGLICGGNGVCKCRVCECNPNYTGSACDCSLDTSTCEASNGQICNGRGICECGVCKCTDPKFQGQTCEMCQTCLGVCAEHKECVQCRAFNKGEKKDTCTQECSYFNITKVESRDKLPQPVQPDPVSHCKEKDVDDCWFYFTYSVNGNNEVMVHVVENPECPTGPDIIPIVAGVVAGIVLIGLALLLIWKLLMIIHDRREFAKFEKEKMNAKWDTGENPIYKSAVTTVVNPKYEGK
Sequence of Integrin beta-1 (Homo sapiens) + Integrin alpha-4 (Homo sapiens) (P13612 whole entry, looked up): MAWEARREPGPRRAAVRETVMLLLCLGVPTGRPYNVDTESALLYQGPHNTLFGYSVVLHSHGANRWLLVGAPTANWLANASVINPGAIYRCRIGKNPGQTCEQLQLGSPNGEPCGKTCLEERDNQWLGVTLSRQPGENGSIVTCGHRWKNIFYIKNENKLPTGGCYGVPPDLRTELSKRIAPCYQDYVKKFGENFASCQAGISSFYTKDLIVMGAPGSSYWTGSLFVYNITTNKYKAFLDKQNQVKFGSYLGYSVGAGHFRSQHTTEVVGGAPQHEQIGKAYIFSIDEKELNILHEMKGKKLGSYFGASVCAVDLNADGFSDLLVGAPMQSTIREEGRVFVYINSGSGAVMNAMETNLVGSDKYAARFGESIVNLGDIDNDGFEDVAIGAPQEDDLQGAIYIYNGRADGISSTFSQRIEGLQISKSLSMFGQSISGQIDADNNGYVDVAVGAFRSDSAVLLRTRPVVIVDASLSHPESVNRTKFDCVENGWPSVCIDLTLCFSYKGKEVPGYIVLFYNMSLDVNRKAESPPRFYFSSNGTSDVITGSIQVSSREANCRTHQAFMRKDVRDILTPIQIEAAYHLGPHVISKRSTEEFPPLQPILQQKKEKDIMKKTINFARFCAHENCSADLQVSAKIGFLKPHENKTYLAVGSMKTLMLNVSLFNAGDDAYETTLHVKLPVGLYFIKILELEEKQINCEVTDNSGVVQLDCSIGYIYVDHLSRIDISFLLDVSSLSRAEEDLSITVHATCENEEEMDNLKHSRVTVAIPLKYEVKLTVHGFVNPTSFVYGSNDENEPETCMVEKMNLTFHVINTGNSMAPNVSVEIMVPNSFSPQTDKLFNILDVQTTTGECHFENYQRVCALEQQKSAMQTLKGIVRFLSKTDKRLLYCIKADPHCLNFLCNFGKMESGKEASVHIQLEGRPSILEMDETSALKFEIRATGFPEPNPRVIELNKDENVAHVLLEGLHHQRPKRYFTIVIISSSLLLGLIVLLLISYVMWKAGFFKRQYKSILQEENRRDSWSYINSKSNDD

[8] = calorie-restriction mimetic ROS inhibitors, yeast – validation compound set, pilot screen (AID 2706;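 active = superoxide response below 65% of plate, a cut near 3 SD across the whole screen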;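 note: yeast exposed to compound for one week at 30 degrees C before staining; 100% = mean of all compound wells on the same plate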); conditions: S. cerevisiae aging, superoxide DHE fluorescence; at 10 µM; stronger effect = lower value
[9] = molecular target: Beta-adrenergic receptor kinase 1 (Homo sapiens) (UniProt P25098); experiment: GRK2 binders displacing RNA aptamer, biochemical, validation, human GRK2, bead flow cytometry (AID 488806;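 active = aptamer binding inhibition above 30%, about 3 SD of noise from non-fluorescent compounds; inactive = inhibition at or below 30%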); conditions: bead-bound GRK2, FAM-aptamer displacement, at 10 µM, stronger effect = higher value
Sequence of Beta-adrenergic receptor kinase 1 (Homo sapiens) (P25098 whole entry, looked up): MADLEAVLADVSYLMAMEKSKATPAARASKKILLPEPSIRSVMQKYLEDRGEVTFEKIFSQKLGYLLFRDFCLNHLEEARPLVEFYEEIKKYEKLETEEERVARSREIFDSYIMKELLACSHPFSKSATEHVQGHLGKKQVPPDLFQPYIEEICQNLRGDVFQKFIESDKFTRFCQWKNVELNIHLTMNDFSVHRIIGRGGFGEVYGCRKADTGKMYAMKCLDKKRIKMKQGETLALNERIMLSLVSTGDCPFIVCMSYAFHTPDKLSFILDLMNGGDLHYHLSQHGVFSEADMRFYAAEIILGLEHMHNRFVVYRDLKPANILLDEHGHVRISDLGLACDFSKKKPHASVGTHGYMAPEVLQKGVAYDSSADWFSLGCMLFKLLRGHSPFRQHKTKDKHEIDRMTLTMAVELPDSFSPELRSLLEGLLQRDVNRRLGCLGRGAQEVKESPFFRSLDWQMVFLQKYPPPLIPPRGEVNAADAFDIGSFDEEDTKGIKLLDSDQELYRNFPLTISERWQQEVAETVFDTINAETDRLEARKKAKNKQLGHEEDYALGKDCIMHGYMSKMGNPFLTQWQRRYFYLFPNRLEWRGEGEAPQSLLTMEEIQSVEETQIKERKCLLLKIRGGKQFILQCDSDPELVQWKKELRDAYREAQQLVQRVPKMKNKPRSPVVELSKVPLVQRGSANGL

[10] = molecular target: Beta-2 adrenergic receptor (Homo sapiens) (UniProt P07550); experiment: agonist-induced loss of surface beta2AR – cell-based, FAP fluorogen, flow cytometry, validation set, pilot screen (AID 504459;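 active = percent response above 42, roughly 3 SD of non-fluorescent test compounds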;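 note: agonist-driven loss of surface beta2AR via internalization measured by FAP dye flow cytometry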); conditions: Am2.2-beta2AR cells, at 10 µM, stronger effect = higher value
Sequence of Beta-2 adrenergic receptor (Homo sapiens) (P07550 whole entry, looked up): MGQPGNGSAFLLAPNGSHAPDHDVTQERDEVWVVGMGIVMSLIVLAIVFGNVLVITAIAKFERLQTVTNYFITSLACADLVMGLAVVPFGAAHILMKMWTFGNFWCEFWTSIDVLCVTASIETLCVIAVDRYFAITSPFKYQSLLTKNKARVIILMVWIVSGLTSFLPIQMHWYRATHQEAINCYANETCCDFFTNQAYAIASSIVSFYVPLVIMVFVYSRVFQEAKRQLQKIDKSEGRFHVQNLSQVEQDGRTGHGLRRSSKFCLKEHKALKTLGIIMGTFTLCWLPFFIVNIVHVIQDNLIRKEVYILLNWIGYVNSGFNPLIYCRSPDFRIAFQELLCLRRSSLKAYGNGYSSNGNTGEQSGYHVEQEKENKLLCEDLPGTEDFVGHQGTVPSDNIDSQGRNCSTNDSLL

[11] = molecular target: AP-2 complex subunit beta (Homo sapiens) (UniProt P63010); experiment: beta-arrestin/AP2 interaction blockers – biochemical, validation set, GST-AP2 beads, flow cytometry, pilot screen (AID 504541;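 active = inhibition above 54%, about 3 SD of non-fluorescent compounds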;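 note: AP2 carries R879A mutation and is captured from E. coli lysate; bead-bound FITC arrestin peptide fluorescence measuring arrestin peptide binding to AP2; 0% = DMSO wells and 100% = excess unlabeled arrestin peptide control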); conditions: FITC arrestin peptide, at 10 µM, stronger effect = higher value, AP2 beta2 appendage fragment, R879A mutant
Sequence of AP-2 complex subunit beta (Homo sapiens) (P63010 whole entry, looked up, the tested form may be a part, one chain of several): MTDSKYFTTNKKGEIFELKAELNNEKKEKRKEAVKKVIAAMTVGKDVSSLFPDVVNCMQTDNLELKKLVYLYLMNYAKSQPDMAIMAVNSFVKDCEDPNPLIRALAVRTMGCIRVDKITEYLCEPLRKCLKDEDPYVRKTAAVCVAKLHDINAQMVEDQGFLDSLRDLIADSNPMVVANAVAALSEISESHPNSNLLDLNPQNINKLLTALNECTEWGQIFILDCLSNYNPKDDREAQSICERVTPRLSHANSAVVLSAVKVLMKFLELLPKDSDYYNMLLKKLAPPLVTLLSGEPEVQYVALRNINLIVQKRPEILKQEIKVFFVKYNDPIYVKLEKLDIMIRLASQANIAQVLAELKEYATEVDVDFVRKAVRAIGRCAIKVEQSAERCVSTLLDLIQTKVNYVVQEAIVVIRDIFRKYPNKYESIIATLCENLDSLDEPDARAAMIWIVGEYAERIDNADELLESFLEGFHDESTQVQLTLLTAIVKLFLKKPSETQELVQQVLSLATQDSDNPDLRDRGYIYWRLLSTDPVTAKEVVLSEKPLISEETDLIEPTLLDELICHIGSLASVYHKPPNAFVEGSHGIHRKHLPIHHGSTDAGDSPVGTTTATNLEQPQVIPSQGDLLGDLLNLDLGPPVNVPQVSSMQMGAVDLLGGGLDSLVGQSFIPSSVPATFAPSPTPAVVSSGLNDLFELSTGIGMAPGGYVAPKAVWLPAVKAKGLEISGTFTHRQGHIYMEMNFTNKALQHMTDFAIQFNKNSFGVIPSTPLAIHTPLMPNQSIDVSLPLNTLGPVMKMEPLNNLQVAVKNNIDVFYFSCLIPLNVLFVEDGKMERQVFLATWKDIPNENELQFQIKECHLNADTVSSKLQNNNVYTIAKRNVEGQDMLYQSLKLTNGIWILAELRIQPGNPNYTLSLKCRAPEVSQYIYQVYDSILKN

[12] = cytosolic pH regulators acting via V-ATPase – S. cerevisiae, pHLuorin, HTS validation (AID 504600; in the data active = response above about 15%;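 note: plate controls were DMSO for no effect and reference compound for full effect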); conditions: V-ATPase proton transport, at 10 µM, stronger effect = higher value
[13] = tested on: anti-desmoglein-3 scFv antibody binding to human DSG3; experiment: blockers of pathogenic pemphigus antibody–desmoglein-3 binding – biochemical, validation compound set, bead-based, flow cytometry, pilot screen (AID 588368;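 active = binding below the plate cutoff, the plate median minus 3 SD, with a reading above zero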;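 note: signal is the median channel fluorescence of bead-bound GFP antibody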); conditions: Protein G beads, DSG3-Fc, scFv-GFP binding, at 10 µM, stronger effect = lower value
[14] = Nile Red efflux blockade in pump-expressing yeast – validation compound set, multiplex, phenotypic, pilot screen (AID 588506;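 active = efflux inhibition above 0.42, the validation set average plus 4 SD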;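 note: Nile Red retained in cells so higher fluorescence means more efflux inhibition; 0 = negative control wells and 1 = enniatin B 25 µM full block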); conditions: S. cerevisiae pump-expressing triplex, Nile Red efflux flow cytometry; at 10 µM; stronger effect = higher value; the pumps come from Candida albicans
[15] = molecular target: ATP-binding cassette sub-family B member 6 (Homo sapiens) (UniProt Q9NP58); experiment: blockers of ABCB6-driven porphyrin uptake – K562-ABCB6 cells, flow cytometry, validation set, pilot screen (AID 588550;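 active = inhibition above the screen-wide mean plus 3 SD, about 51%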;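 note: 0% = DMSO wells and 100% = benzethonium chloride 70 µM positive control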); conditions: K562-ABCB6 porphyrin accumulation, 1 h, at 10 µM, stronger effect = higher value
Sequence of ATP-binding cassette sub-family B member 6 (Homo sapiens) (Q9NP58 whole entry, looked up): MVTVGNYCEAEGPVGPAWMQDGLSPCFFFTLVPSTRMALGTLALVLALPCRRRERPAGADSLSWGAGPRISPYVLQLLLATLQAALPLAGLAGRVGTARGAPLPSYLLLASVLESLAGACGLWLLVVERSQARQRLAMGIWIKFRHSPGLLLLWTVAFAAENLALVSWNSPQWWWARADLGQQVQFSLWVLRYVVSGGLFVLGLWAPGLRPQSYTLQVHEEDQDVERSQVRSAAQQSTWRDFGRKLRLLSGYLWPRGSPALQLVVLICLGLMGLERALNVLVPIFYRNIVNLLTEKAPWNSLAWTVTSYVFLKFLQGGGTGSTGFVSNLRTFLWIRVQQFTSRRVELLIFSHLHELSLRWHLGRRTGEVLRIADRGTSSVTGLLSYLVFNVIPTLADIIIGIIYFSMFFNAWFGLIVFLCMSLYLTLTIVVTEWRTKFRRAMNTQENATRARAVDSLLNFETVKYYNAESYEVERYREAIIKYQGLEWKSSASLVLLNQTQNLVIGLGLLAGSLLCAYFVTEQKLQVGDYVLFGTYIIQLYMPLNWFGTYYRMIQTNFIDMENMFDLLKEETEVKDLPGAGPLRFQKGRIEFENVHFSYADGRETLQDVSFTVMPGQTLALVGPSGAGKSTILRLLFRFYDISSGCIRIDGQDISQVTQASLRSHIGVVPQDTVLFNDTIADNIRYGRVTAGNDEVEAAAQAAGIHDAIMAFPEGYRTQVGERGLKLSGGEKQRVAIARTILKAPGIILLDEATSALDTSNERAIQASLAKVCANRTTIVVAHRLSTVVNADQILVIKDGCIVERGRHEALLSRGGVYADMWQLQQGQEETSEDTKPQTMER

[16] = AML differentiation inducers, ER-HoxA9 marrow cells – cell-based, GFP/MAC1 double positive, flow cytometry, validation set, primary screen (AID 588685;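 active = differentiation response of at least 50%, scaled between solvent and reference control, from cells with both markers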;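 note: compound exposure lasts four days before antibody staining and flow analysis; 0% = DMSO wells and 100% = 5 µM fulvestrant positive control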); conditions: stronger effect = higher value, normalized: vehicle 0, fulvestrant 100

| SMILES | percent of DMSO control GFP [1] | GFP response vs DMSO [2] | percent response of DMSO control [3] | GFP response vs DMSO [4] | GFP response, % of DMSO [5] | double positive events [6] [%] | vesicle binding response [6] | inhibition [7] | superoxide response (% of plate) [8] | aptamer binding inhibition [9] | response [10] | inhibition [11] | response [12] | binding (% of control) [13] | efflux inhibition (fraction of control) [14] | inhibition [15] | differentiation response [16] |
| --- | --- | --- | --- | --- | --- | --- | --- | --- | --- | --- | --- | --- | --- | --- | --- | --- | --- |
| COc1ccc(C2OC(=O)Cc3cc(OC)c(OC)cc32)cc1 (configuration not stated) | 90.6% (inactive) | 127% (inactive) | 91.3% (inactive) | 82.5% (inactive) | 88% (inactive) | 63.4 | 177% (inactive) | -6.15% (inactive) | 94.5% (inactive) | 2% (inactive) | -3.02% (inactive) | -4.51% (inactive) | -1.1% (inactive) | 103% (inactive) | -0.38 (inactive) | 7% (inactive) | 3.28% (inactive) |
| Cc1ccc(OCc2nc(-c3cccnc3)no2)cc1C | 92% (inactive) | 124% (inactive) | 99.2% (inactive) | 75.4% (inactive) | 88% (inactive) | 60.5 | 221% (inactive) | -7.12% (inactive) | 101% (inactive) | 1% (inactive) | -15.7% (inactive) | 1.06% (inactive) | 3.35% (inactive) | 98.3% (inactive) | 0.27 (inactive) | 9% (inactive) | 2.46% (inactive) |
| CCN1CCn2c3c(c4cc(Cl)ccc42)CCCC31 (configuration not stated) | 99.3% (inactive) | 102% (inactive) | 97.7% (inactive) | 107% (inactive) | 116% (inactive) | 62.3 | 154% (inactive) | -10.5% (inactive) | 106% (inactive) | 5% (inactive) | -10.7% (inactive) | -7.04% (inactive) | 3% (inactive) | 104% (inactive) | -0.09 (inactive) | -8% (inactive) | -21.7% (inactive) |
| CCOCCCNCc1cn(-c2ccc(F)cc2F)nc1-c1ccccc1C | 103% (inactive) | 98.3% (inactive) | 109% (inactive) | 93.3% (inactive) | 102% (inactive) | 61.9 | 200% (inactive) | -1.49% (inactive) | 101% (inactive) | 1% (inactive) | -8.93% (inactive) | 14.5% (inactive) | 4.59% (inactive) | 94.2% (inactive) | -0.07 (inactive) | -10% (inactive) | -1.71% (inactive) |
| CCN(CC)c1ccc([C@H]2[C@@H]3CCCC[C@]3(O)CCN2CC(=O)NCc2ccco2)cc1 | 97.4% (inactive) | 108% (inactive) | 91% (inactive) | 121% (inactive) | 98.5% (inactive) | 60.3 | 190% (inactive) | -25% (inactive) | 95.1% (inactive) | 4% (inactive) | 47.5% (active) | -7.96% (inactive) | 25.9% (active) | 99.5% (inactive) | 0.33 (inactive) | 8% (inactive) | -7.2% (inactive) |
| Cc1cc(C(=O)Nc2ccccc2C(=O)N2CCCCC2)ccc1[N+](=O)[O-] | 98.4% (inactive) | 103% (inactive) | 86.7% (inactive) | 114% (inactive) | 103% (inactive) | 62.3 | 168% (inactive) | -7.08% (inactive) | 124% (inactive) | 1% (inactive) | -23.4% (inactive) | 19.6% (inactive) | -4.47% (inactive) | 108% (inactive) | -0.04 (inactive) | 8% (inactive) | -8.93% (inactive) |

— PubChem BioAssay
